According to PubChem BioAssay (NCATS):
Records with an inconclusive call do not appear. Active and inactive are the calls of the source. Unless noted, the call rests on the fitted dose curve; in most records, active means well fitted curve in the direction sought with a large enough effect; inconclusive means small, poorly fitted or top-dose-only effect, or another doubt; inactive means no such curve, though single readings can be large; an effect the other way counts as inactive or inconclusive.

Columns and labels:
[1] = biological target: Nuclear receptor subfamily 1 group I member 3 (Homo sapiens) (UniProt Q14994); assay: qHTS for Constitutive Androstane Receptor (CAR) Antagonist screened against the NCATS CANVASS Library (AID 1347372)
Nuclear receptor subfamily 1 group I member 3 (Homo sapiens), sequence (Q14994 whole entry, looked up): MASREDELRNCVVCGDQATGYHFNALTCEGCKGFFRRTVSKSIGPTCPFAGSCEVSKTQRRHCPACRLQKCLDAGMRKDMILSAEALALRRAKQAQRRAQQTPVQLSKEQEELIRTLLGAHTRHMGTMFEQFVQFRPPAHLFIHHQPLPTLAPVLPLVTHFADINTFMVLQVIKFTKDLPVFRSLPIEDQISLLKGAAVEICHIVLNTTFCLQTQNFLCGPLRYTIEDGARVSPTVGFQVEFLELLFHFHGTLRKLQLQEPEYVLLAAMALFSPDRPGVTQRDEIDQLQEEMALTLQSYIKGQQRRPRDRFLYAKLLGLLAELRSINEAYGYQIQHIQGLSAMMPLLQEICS
Outline: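 Cells were seeded and left 4hr to attach, then received compound at 11 concentrations and 50 nM CITCO. Following 24hr incubation, fluorescence viability and luciferase luminescence were read sequentially.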

[2] = biological target: Nuclear receptor subfamily 1 group I member 3 (Homo sapiens) (UniProt Q14994); assay: qHTS for Constitutive Androstane Receptor (CAR) Agonist screened against the NCATS CANVASS Library (AID 1347373)
Outline: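 In an 11-point concentration series, compounds were incubated 24hr with HepG2 cells carrying hCAR and a CYP2B6-2.2kb reporter, with PK11195 at 1.5uM final. A CellTiter-Fluor viability read preceded the ONE-Glo luminescence read.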

[3] = qHTS for Hypoxia signaling pathway (HIF-1) antagonists against the NCATS CANVASS Library (AID 1347374)
Outline: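 Beta-lactamase reporter under HRE control in ME-180 cells; CoCl2 stimulus (60 uM solution as added), compounds 11-pt qHTS, 17 h 37C. CCF4 dye 2 h RT, 460/530 nm emission. CellTiter-Glo viability in same wells.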

[4] = qHTS for Inflammasome Signaling Inhibitors: IL-1-beta AlphaLISA screen against the NCATS CANVASS Library (AID 1347379)
Outline: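 THP-1, 1 hr compound pre-incubation, then LPS 250 ng/mL + ATP 1.25 mM (final); 16 hr total with compound; IL-1B AlphaLISA, ex 680/em 615 nm; 11-point qHTS, up to 57.5 uM final.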

[5] = qHTS for Antimalaria activity screened against the NCATS CANVASS Library (AID 1347380)
Outline: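 Measures proliferation or cytotoxicity against Dd2 blood stages in 72 h cultures, 11-point qHTS dosing, with SYBR Green fluorescence as read-out; dihydroartemisinin titration served as control.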

[6] = Inflammasome Signaling qHTS Counterscreen: IL-1-beta AlphaLISA counterscreen against the NCATS CANVASS Library (AID 1347381)
Outline: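 Here, no cellular stimulation occurs; compounds in an 11-point series meet 4 pg purified IL-1-beta directly. Bead-based AlphaLISA detection follows (1 h acceptor/antibody, then 30 min donor, dark, room temperature), with excitation at 680 nm.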

[7] = Cytotoxicity qHTS for assessment of Hepg2 cells membrane integrity screened against the NCATS CANVASS Library (AID 1347387)
Outline: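 Membrane damage in HepG2 monolayers was estimated from released LDH, measured with CytoTox-ONE (ex 560/em 590 nm), after 5 hr treatment across 0.59 nM - 46 uM final.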

[8] = qHTS for Activators of p53 Stress Response Pathway screened against the NCATS CANVASS Library (AID 1347388)
Outline: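 p53RE-bla HCT-116 cells (4000/well) were plated 5 h at 37C, exposed to compounds for 16 h at 37C over an 11-point concentration series, then loaded with CCF4 for 2 h at room temperature; 460/530 nm emission ratio read.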

[9] = qHTS assay for small molecule disruptors of mitochondrial membrane potential screened against the NCATS CANVASS Library (AID 1347389)
Outline: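 Cells (HepG2) seeded the day before received compound or DMSO for 1 hr, then Mito-MPS dye for 30 min at 37C; emission at 590 nm over 535 nm gave the polarization signal.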

[10] = Secretion counterscreen for inhibitors of the SERCaMP assay screened against the NCATS CANVASS Library (AID 1347390)
Outline: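 Counterscreen identifying compounds that disrupt secretion, using SH-SY5Y cells with a constitutively secreted Gaussia luciferase reporter. A 20 h compound exposure (top 77 uM) precedes luminescent detection with coelenterazine.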

[11] = qHTS for activators of Nrf2/ARE signaling pathway screened against the NCATS CANVASS Library (AID 1347391)
Outline: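 Activation of Nrf2/ARE was scored in ARE-bla HepG2 cells after 16 h compound exposure using CCF4 beta-lactamase fluorescence ratio readings.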

[12] = qHTS for activators of dead-cell proteases activity screened against the NCATS CANVASS Library (AID 1347392)
Outline: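 Cytotoxicity in HepG2 cells was assessed by released protease cleaving AAF-aminoluciferin, with luminescence as signal. Exposure lasted 5 h at 37C across an 11-point series.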

[13] = Vero-766 cells viability qHTS against the NCATS CANVASS Library: Counterscreen for Zika virus inhibition assay (AID 1347394)
Outline: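 This cytotoxicity counterscreen uses African green monkey Vero 766 cells in the absence of Zika virus. Compounds are incubated with cells for 72 h, and ATP-based luminescence reports viability.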

[14] = qHTS for inhibitors of Wild type Zika virus screened against the NCATS CANVASS Library (AID 1347396)
Outline: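 Luminescent CellTiter Glo read-out of virus-induced cytotoxicity, 72 h post-infection, in Vero 766 cells. Compounds were tested at 11 concentrations; uninfected, vehicle-treated wells defined 100% inhibition.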

[15] = qHTS for inhibitors of Rabies Virus screened against the NCATS CANVASS Library (AID 1347402; calls by dose curve)
[16] = test system: Zika virus NS2B-NS3 protease (linked construct); assay: Confirmatory screen NINDS AMC qHTS for Zika virus inhibitors (AID 1347152)
Outline: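 In this dose-response qHTS, AMC release from 10 microM Bz-Nle-KRR-AMC by 1 nM linked protease is measured over 15 minutes (about 20% conversion) at pH 8.0. Percent inhibition is fitted to a 4-parameter Hill curve.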

[17] = Confirmatory screen GU Rhodamine qHTS for Zika virus inhibitors qHTS (AID 1347157)
Outline: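 Unlinked NS2B/NS3, 25 nM; Rhod110 peptide, 1.5 microM; compounds, up to 114 microM. Reaction run 15 min at RT in 10 mM Tris-HCl pH 8.0, 0.01% Tween 20; kinetic fluorescence change fitted with a 4-parameter Hill model.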

[18] = Confirmatory screen NINDS Rhodamine qHTS for Zika virus inhibitors (AID 1347161)
Outline: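 Rhodamine110-peptide cleavage (1.5 µM substrate) by 25 nM linked NS2B-NS3 enzyme at pH 8.0 (Tris, Tween 20), after 15 min RT preincubation with compounds; 15-min fluorescence change normalized to controls and Hill-fitted.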

[19] = Vero cells viability qHTS for Zika virus inhibitors (AID 1347167)
Outline: (§1)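 To flag cytotoxic protease inhibitors, viability is measured by ATP-dependent luminescence (CellTiter Glo) after cells attached overnight receive compound for 24 to 48 hours in DMEM with 4% FBS.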

[20] = HepG2 cells viability qHTS for Zika virus inhibitors (AID 1347168)
Outline: as §1

Measured: Potency

C/C=C1/CN2CC[C@]34C(=Nc5ccccc53)[C@@H]2C[C@@H]1[C@H]4C(=O)OC
not listed: [16] | [17] | [18] | [19] | [20]
inactive: all other assays above

CN1C(=O)[C@]23CC4C(C)(C)[C@@]5(C[C@@]41CN2CC[C@@]3(C)O)C(=O)Nc1c5ccc2c1OC=CC(C)(C)O2 (stereo not given in full)
not listed: [16] | [17] | [18] | [19] | [20]
inactive: all other assays above

CC/C=C/C=C/C1(C)OC(OC)=C(C(=O)C2C(C)C(=O)c3cc(OC)c(O)c(O)c3C2(C)O)C1=O (stereo not given)
inactive: [16] | [19] | [20]
active: [17] 9.61 µM | [18] 6.81 µM

CC(C)=CCC[C@]1(C)C=Cc2c(O)c3c(c(CC=C(C)C)c2O1)O[C@]12C(=C[C@@H]4CC1C(C)(C)O[C@@]2(C/C=C(/C)C(=O)O)C4=O)C3=O
active: [16] 9.87 µM | [17] 1.56 µM | [18] 2.48 µM | [19] 8.29 µM | [20] 2.94 µM
